Consider seven sequences from PMC7862700, “An all-to-all approach to the identification of sequence-specific readers for epigenetic DNA modifications on cytosine”.

Assay in all cases: DAPPL (digital affinity profiling via proximity ligation, sequencing); 10 mM Tris-HCl pH 7.5, 50 mM NaCl, 1 mM DTT, 4% glycerol, room temperature, 30 min; GST-TFs on glutathione beads, 16-mer random dsDNA library, 0.1% formaldehyde crosslink after washing; high values mean tight binding
Conditions in all cases: protein: recombinant; tags: N-terminal GST; dsDNA, one strand shown

One assay addresses T1, ERF (Homo sapiens, UniProt P50548 1-548).
T1 sequence: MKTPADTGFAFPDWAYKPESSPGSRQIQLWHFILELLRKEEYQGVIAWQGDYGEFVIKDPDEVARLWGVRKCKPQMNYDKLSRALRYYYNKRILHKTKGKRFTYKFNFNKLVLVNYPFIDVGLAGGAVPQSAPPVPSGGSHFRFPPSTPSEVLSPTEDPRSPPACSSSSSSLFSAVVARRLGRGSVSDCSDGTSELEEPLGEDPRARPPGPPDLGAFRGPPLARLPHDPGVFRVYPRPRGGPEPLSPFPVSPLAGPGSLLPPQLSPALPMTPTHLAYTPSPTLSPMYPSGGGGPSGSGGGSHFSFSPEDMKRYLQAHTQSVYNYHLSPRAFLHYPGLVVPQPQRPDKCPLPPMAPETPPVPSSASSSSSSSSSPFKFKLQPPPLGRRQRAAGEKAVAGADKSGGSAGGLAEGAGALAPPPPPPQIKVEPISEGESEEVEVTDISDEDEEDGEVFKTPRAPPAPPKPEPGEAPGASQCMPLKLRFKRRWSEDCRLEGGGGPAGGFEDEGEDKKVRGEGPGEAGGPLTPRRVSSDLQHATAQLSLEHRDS
The essentials: (§1)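 A tag-only sample was pooled with DNA-barcoded human transcription factors that had been expressed in yeast as GST fusions and captured on glutathione beads. The pools were incubated for 30 min at room temperature with 200 nmole of a random double-stranded 16-mer DNA library in Tris/NaCl/DTT/glycerol buffer, then washed, crosslinked with 0.1% formaldehyde, proximity-ligated (BsaI/T4 ligase, 1 h, 37 °C), PCR-amplified and sequenced on an Illumina NextSeq500. Binding signal is each hexamer's read frequency for a factor divided by its frequency for the tag-only sample.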

The next assay addresses T2, ETV3L (Homo sapiens, UniProt Q6ZN32 1-361).
T2 sequence: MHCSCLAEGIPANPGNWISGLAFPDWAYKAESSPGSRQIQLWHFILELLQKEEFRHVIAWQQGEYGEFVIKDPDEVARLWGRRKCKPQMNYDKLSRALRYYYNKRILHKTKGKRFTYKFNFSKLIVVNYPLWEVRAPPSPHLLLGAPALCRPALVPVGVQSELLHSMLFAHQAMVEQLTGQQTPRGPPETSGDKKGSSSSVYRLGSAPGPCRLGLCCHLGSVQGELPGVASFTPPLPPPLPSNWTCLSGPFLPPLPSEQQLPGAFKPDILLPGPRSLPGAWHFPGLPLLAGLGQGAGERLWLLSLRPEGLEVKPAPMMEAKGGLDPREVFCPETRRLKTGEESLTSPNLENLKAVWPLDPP
The procedure, abridged: as §1

The next assay deals with T3, ETS2 (Homo sapiens, UniProt P15036 1-469).
T3 sequence: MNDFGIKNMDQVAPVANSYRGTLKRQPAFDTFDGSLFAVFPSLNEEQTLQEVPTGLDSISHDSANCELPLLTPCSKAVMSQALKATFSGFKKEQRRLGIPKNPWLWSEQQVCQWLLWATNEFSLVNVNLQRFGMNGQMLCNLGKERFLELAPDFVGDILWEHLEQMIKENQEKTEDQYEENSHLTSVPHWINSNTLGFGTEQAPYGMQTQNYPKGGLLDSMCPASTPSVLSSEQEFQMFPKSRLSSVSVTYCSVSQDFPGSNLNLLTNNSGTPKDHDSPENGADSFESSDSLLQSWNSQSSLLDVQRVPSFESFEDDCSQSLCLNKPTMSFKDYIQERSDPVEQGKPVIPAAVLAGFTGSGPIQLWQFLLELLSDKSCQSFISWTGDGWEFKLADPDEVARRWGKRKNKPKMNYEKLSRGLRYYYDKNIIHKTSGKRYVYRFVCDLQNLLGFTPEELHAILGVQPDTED
The essentials: as §1

The next assay concerns the target T4, SPDEF (Homo sapiens, UniProt O95238 1-335).
T4 sequence: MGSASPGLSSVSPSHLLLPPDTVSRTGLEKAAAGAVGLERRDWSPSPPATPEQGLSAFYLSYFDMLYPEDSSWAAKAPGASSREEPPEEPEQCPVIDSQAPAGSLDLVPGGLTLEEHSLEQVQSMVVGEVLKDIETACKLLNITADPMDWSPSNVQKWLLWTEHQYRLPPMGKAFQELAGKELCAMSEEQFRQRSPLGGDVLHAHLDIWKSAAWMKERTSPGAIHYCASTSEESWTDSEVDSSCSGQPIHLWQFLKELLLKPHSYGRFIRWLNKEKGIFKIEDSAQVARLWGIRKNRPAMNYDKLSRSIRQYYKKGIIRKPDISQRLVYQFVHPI
The procedure, abridged:
as §1

The target of the next assay is T5, ETV7 (Homo sapiens, UniProt Q9Y603 1-341).
T5 sequence: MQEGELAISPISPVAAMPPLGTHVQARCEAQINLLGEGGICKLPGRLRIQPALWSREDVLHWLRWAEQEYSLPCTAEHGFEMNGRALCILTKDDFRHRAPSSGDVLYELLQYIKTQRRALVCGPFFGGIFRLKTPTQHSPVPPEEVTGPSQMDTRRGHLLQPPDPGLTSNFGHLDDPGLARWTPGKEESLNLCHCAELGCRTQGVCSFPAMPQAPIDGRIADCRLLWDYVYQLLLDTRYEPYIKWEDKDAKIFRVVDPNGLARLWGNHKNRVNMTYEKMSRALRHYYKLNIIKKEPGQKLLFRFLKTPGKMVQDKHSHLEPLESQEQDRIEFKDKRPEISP
The procedure, abridged: as §1

The next assay concerns the target T6, ELF5 (Homo sapiens, UniProt Q9UKW6-2 1-255).
T6 sequence: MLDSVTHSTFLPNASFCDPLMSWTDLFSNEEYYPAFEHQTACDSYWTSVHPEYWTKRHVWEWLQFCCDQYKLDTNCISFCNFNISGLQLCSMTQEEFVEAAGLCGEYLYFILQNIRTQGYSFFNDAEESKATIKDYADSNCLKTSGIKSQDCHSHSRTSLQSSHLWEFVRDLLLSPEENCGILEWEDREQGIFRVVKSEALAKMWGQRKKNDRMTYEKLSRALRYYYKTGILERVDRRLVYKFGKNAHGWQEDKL
The procedure, abridged:
as §1

The next assay addresses T7, ETV3 (Homo sapiens, UniProt P41162-2 1-143).
T7 sequence: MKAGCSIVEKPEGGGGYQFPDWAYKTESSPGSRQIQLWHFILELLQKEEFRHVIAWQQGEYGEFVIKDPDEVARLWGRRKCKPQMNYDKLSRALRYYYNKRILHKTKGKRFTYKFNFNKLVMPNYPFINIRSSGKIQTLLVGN
The essentials:
as §1

The next assay addresses ETV6 (Homo sapiens, UniProt P41212 1-452). The procedure, abridged:
as §1

Sequence of ETV6 (P41212 whole entry): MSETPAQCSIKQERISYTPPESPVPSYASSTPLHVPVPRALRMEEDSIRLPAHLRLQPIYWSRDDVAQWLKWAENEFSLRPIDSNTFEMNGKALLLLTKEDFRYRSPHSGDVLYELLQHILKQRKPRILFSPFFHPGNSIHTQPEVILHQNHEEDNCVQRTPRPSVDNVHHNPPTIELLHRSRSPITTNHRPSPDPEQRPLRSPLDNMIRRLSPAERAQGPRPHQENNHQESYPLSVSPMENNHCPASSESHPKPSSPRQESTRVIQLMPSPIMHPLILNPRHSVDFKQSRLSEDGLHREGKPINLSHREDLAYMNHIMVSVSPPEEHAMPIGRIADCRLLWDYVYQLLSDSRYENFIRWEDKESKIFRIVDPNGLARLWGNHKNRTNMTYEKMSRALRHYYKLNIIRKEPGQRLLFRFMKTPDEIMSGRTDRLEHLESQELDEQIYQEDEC

For TGTATT, the binding signal in the assay with ERF is 1.36 fold enrichment (6-mer frequency, TF over GST control); with ETV3L, 1.4 fold enrichment (6-mer frequency, TF over GST control); with ETS2, 1.4 fold enrichment (6-mer frequency, TF over GST control); with SPDEF it was 1.42 fold enrichment (6-mer frequency, TF over GST control); with ETV7 it was 1.4 fold enrichment (6-mer frequency, TF over GST control); in the assay with ELF5, 1.26 fold enrichment (6-mer frequency, TF over GST control). Further, the binding signal is 1.41 fold enrichment (6-mer frequency, TF over GST control) with ETV3 and 1.41 fold enrichment (6-mer frequency, TF over GST control) with ETV6.
For TACGCA, the binding signal was 1.28 fold enrichment (6-mer frequency, TF over GST control) with ERF; 1.12 fold enrichment (6-mer frequency, TF over GST control) with ETV3L; 1.2 fold enrichment (6-mer frequency, TF over GST control) with ETS2; 1.16 fold enrichment (6-mer frequency, TF over GST control) with SPDEF; 1.12 fold enrichment (6-mer frequency, TF over GST control) with ETV7; 1.11 fold enrichment (6-mer frequency, TF over GST control) with ELF5. The binding signal was 1.1 fold enrichment (6-mer frequency, TF over GST control) with ETV3 and 1.18 fold enrichment (6-mer frequency, TF over GST control) with ETV6.
With CCTCGC, the binding signal with ERF was 1.31 fold enrichment (6-mer frequency, TF over GST control); with ETV3L it was 1.53 fold enrichment (6-mer frequency, TF over GST control); with ETS2 it was 1.41 fold enrichment (6-mer frequency, TF over GST control); with SPDEF, 1.42 fold enrichment (6-mer frequency, TF over GST control); in the assay with ETV7 it was 1.48 fold enrichment (6-mer frequency, TF over GST control); with ELF5 it was 1.41 fold enrichment (6-mer frequency, TF over GST control). The binding signal with ETV3 was 1.45 fold enrichment (6-mer frequency, TF over GST control); with ETV6 it was 1.25 fold enrichment (6-mer frequency, TF over GST control).
For the sequence GTGCTC, the binding signal was 1.28 fold enrichment (6-mer frequency, TF over GST control) in the assay with ERF; 1.19 fold enrichment (6-mer frequency, TF over GST control) in the assay with ETV3L; 1.26 fold enrichment (6-mer frequency, TF over GST control) with ETS2; 1.05 fold enrichment (6-mer frequency, TF over GST control) with SPDEF; 1.25 fold enrichment (6-mer frequency, TF over GST control) with ETV7; 1.22 fold enrichment (6-mer frequency, TF over GST control) with ELF5. For the same sequence, the binding signal is 1.25 fold enrichment (6-mer frequency, TF over GST control) with ETV3 and 1.32 fold enrichment (6-mer frequency, TF over GST control) with ETV6.
For the sequence TACCCA, the binding signal in the assay with ERF was 1.18 fold enrichment (6-mer frequency, TF over GST control); with ETV3L, 1.06 fold enrichment (6-mer frequency, TF over GST control); with ETS2, 1.17 fold enrichment (6-mer frequency, TF over GST control); in the assay with SPDEF it was 1.09 fold enrichment (6-mer frequency, TF over GST control); with ETV7 it was 1.07 fold enrichment (6-mer frequency, TF over GST control); with ELF5, 1.09 fold enrichment (6-mer frequency, TF over GST control). For the same sequence, the binding signal in the assay with ETV3 is 1.06 fold enrichment (6-mer frequency, TF over GST control); with ETV6, 1 fold enrichment (6-mer frequency, TF over GST control).
As for TACAGG, the binding signal was 1.1 fold enrichment (6-mer frequency, TF over GST control) in the assay with ERF; 1.27 fold enrichment (6-mer frequency, TF over GST control) with ETV3L; 1.08 fold enrichment (6-mer frequency, TF over GST control) with ETS2; 1.39 fold enrichment (6-mer frequency, TF over GST control) in the assay with SPDEF; 1.12 fold enrichment (6-mer frequency, TF over GST control) with ETV7; 1.22 fold enrichment (6-mer frequency, TF over GST control) with ELF5. Also, the binding signal was 1.18 fold enrichment (6-mer frequency, TF over GST control) with ETV3 and 1.19 fold enrichment (6-mer frequency, TF over GST control) with ETV6.
For the sequence TCTTCA, the binding signal with ERF is 1.29 fold enrichment (6-mer frequency, TF over GST control); in the assay with ETV3L, 1.37 fold enrichment (6-mer frequency, TF over GST control); in the assay with ETS2, 1.11 fold enrichment (6-mer frequency, TF over GST control); with SPDEF, 1.25 fold enrichment (6-mer frequency, TF over GST control); with ETV7, 1.13 fold enrichment (6-mer frequency, TF over GST control); in the assay with ELF5, 1.16 fold enrichment (6-mer frequency, TF over GST control). Further, the binding signal in the assay with ETV3 is 1.16 fold enrichment (6-mer frequency, TF over GST control); in the assay with ETV6 it was 1.25 fold enrichment (6-mer frequency, TF over GST control).
